An excerpt weighted towards active compounds, which were near 4.6% of everything screened.
D1 PAM: enhances dopamine response at the human D1 receptor | P21728 | HEK293 TREx D1 cells, calcium flux, dopamine EC20 potentiation | potentiation, % at 10 µM | 360,000 compounds, 0.036% hits | AID 504651; in the data active means potentiation above about 30%
D1 antag: antagonists of human D1 dopamine receptor | HEK293 TREx D1 cells, calcium flux, dopamine EC80; hits give low values | activity change, negative = inhibition, % at 10 µM | 360,000 compounds, 3.2% hits | AID 504652; in the data active means activity change below about -30%
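Tetracycline-induced HEK293 T-REx cells with force-coupled D1 receptor were loaded with a no-wash calcium dye. Compound was added after a 10 s baseline and read kinetically for 180 s; EC80 dopamine was then added and calcium flux followed another 180 s.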
TRHR enhancer: TRH receptor (human) allosteric enhancement; P34981; TRHR cells, fluo-8 calcium fluorescence, EC20 TRH enhancement; enhancement, % at 2 µM; 360,000 compounds, 0.66% hits; in the data active means enhancement above about 30%
Target sequence (P34981 whole entry, looked up): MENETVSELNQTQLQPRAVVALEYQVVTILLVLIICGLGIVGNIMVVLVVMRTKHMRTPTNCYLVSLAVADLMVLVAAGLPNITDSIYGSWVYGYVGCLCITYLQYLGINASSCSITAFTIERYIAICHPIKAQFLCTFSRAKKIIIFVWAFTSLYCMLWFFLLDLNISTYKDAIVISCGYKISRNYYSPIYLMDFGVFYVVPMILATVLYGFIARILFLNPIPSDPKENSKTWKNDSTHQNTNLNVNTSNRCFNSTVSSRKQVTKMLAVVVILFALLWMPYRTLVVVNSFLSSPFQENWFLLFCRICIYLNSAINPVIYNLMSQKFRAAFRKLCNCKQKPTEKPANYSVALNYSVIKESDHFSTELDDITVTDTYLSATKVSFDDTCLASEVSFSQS
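TRHR-expressing cells loaded with fluo-8 calcium dye were read kinetically (ex 480/em 530) during compound addition, then stimulated with an EC20 of TRH (10 nM final). Enhancement of the Gq-mediated intracellular calcium response was scored.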
TRHR agonist: TRH receptor (human) agonism; P34981; TRHR cells, calcium flux fluo-8, FDSS agonist mode; activation, % at 2 µM; 360,000 compounds, 0.18% hits
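TRHR-expressing cells loaded with fluo-8 calcium dye; 23 nL library compound pin-transferred, kinetic FDSS fluorescence (Ex 480/Em 530) recorded about 180 s for agonist-induced calcium release, before a 10 nM TRH EC20 addition for potentiator mode.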
D1 agonist: agonists of human D1 dopamine receptor; P21728; HEK293 T-REx D1 cells, calcium flux, agonist mode; activation, % at 2 µM; 360,000 compounds, 1% hits; AID 504660
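Tetracycline-induced HEK293 TREx D1 cells, force-coupled to calcium signalling, were dye-loaded with a no-wash calcium kit. Compound was pin-added after a 10 s baseline. Fluorescence was read kinetically at 1 cycle/s for 180 s, with calcium rises flagged as agonism.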
Hits are given with their value. Unless noted, no stated cut-off is given here; in the data, active means activation above about 30%; inactive means the rest.

CC(NC(=O)c1ccco1)C(=O)N1CCN(C(c2ccccc2)c2ccccc2)CC1 (configuration not stated) was read as D1 PAM inactive, D1 antag -32.2, TRHR enhancer inactive, TRHR agonist inactive and D1 agonist inactive.
For Cn1c(=O)[nH]c(=O)c2c1nc(N1CCOCC1)n2Cc1ccccc1 the results were D1 PAM inactive, D1 antag inactive, TRHR enhancer inactive, TRHR agonist inactive and D1 agonist inactive.
For CCC(C)NC(=O)CSc1nc2cc3c(cc2c(=O)n1CCCCCC(=O)NCc1ccc(OC)cc1)OCO3 (configuration not stated) the results were D1 PAM inactive, D1 antag inactive, TRHR enhancer inactive, TRHR agonist inactive and D1 agonist inactive.
For Cc1cccc(C(=O)NCCc2ccc(S(N)(=O)=O)cc2)c1[N+](=O)[O-] the results were D1 PAM inactive, D1 antag inactive, TRHR enhancer inactive, TRHR agonist inactive and D1 agonist inactive.
For COc1ccc(N2CCN(S(=O)(=O)CCNC(=O)c3ccco3)CC2)cc1 the results were D1 PAM inactive, D1 antag inactive, TRHR enhancer inactive, TRHR agonist inactive and D1 agonist inactive.
O=C(NCCc1ccccc1)/C(=C\c1ccc([N+](=O)[O-])cc1)NC(=O)c1ccco1 was read as D1 PAM inactive, D1 antag -38.1, TRHR enhancer inactive, TRHR agonist inactive and D1 agonist inactive.
`O=C(NC1CC2CCC(C1)N2Cc1ccccc1)c1ccccc1Br` (configuration not stated) gave D1 PAM inactive, D1 antag inactive, TRHR enhancer inactive, TRHR agonist inactive and D1 agonist inactive.
`O=C(NCC(O)c1ccc([N+](=O)[O-])cc1)Nc1ccccc1` (configuration not stated) gave D1 PAM inactive, D1 antag inactive, TRHR enhancer inactive, TRHR agonist inactive and D1 agonist inactive.
For CCc1ccc(-n2c(=O)c3cccnc3n2CC(=O)NCc2ccc(F)cc2)cc1 the results were D1 PAM inactive, D1 antag -36, TRHR enhancer inactive, TRHR agonist inactive and D1 agonist inactive.
Screening Cc1ccc(C)c(Cn2c(=O)n(C(C)C)c(=O)c3oc4ccccc4c32)c1 returned D1 PAM inactive, D1 antag -79.8, TRHR enhancer inactive, TRHR agonist inactive and D1 agonist inactive.
Cc1nn(C(C)C(=O)Nc2ccccc2C(F)(F)F)c(=O)c2c1sc1ccccc12 (configuration not stated) was read as D1 PAM inactive, D1 antag -47, TRHR enhancer inactive, TRHR agonist inactive and D1 agonist inactive.
Cc1ccc2[nH]c(C(=O)Nc3ccccc3)cc2c1 was read as D1 PAM inactive, D1 antag inactive, TRHR enhancer inactive, TRHR agonist inactive and D1 agonist inactive.
`CCOC(=O)/C=C1/N(C)c2ccccc2C1(C)C` gave D1 PAM inactive, D1 antag inactive, TRHR enhancer inactive, TRHR agonist inactive and D1 agonist inactive.
`CCN(CC)S(=O)(=O)c1cccc(-c2nnc(SCCCC(=O)c3ccc(F)cc3)o2)c1` gave D1 PAM inactive, D1 antag inactive, TRHR enhancer inactive, TRHR agonist inactive and D1 agonist 34.
`Cc1cc(-c2ccc(C)c(S(=O)(=O)Nc3ccccc3C(F)(F)F)c2)on1` gave D1 PAM inactive, D1 antag -36, TRHR enhancer inactive, TRHR agonist inactive and D1 agonist inactive.
`CC(=O)c1cccc(NC(=S)NC(=O)Cc2ccc(Cl)cc2)c1` gave D1 PAM inactive, D1 antag inactive, TRHR enhancer inactive, TRHR agonist inactive and D1 agonist 63.
Cc1ccc(N2C(=O)c3ccc(C(=O)N4CCN(Cc5ccccc5)CC4)cc3C2=O)cc1 was read as D1 PAM inactive, D1 antag -48, TRHR enhancer inactive, TRHR agonist inactive and D1 agonist 58.
`Cc1oc(-c2cccc(Cl)c2)nc1CN1CCC(C(=O)NCCCN2CCN(c3cccc(Cl)c3)CC2)CC1` gave D1 PAM inactive, D1 antag -39.2, TRHR enhancer inactive, TRHR agonist inactive and D1 agonist 66.5.
`CN(c1ccc(C(=O)Nc2cccnc2)cc1)S(=O)(=O)c1ccccc1` gave D1 PAM inactive, D1 antag inactive, TRHR enhancer inactive, TRHR agonist inactive and D1 agonist inactive.
Screening Cc1ccc2cn[nH]c2c1NC(N)=S returned D1 PAM inactive, D1 antag -36, TRHR enhancer inactive, TRHR agonist inactive and D1 agonist inactive.
Screening COc1ccc(N2CCN(C(=O)CNC(=O)c3ccco3)CC2)cc1 returned D1 PAM inactive, D1 antag -79.6, TRHR enhancer inactive, TRHR agonist inactive and D1 agonist inactive.
Screening CCN(CC)C(=O)c1ccc2c(c1)N(Cc1ccccc1F)C(=O)c1ccccc1S2=O (configuration not stated) returned D1 PAM inactive, D1 antag inactive, TRHR enhancer inactive, TRHR agonist inactive and D1 agonist inactive.
For CCc1cc2c(-c3ccccc3)cc(=O)oc2c(CN2CCOCC2)c1O the results were D1 PAM inactive, D1 antag inactive, TRHR enhancer inactive, TRHR agonist inactive and D1 agonist 55.4.
COc1cc(C(=S)N2CCCCC2)ccc1OCC(=O)Nc1ccccc1Cl was read as D1 PAM inactive, D1 antag inactive, TRHR enhancer inactive, TRHR agonist inactive and D1 agonist inactive.
`CC(NCC(O)c1ccc([N+](=O)[O-])cc1)C12CC3CC(CC(C3)C1)C2` (configuration not stated) gave D1 PAM inactive, D1 antag inactive, TRHR enhancer inactive, TRHR agonist inactive and D1 agonist 49.
Screening COCCNC(=O)C(OC(=O)c1cccs1)c1ccccc1 (configuration not stated) returned D1 PAM inactive, D1 antag -35.7, TRHR enhancer inactive, TRHR agonist inactive and D1 agonist inactive.
Screening O=C(CNC(=O)c1ccncc1)N/N=C/c1ccccn1 returned D1 PAM inactive, D1 antag inactive, TRHR enhancer inactive, TRHR agonist inactive and D1 agonist inactive.
For Cc1ccc(CNc2oc(-c3ccco3)nc2C#N)cc1 the results were D1 PAM inactive, D1 antag -37.1, TRHR enhancer inactive, TRHR agonist inactive and D1 agonist inactive.
O=C(O)CCN1CCOCC1 was read as D1 PAM inactive, D1 antag -67, TRHR enhancer inactive, TRHR agonist inactive and D1 agonist inactive.
For CN(c1ccc(OCc2ccc([N+](=O)[O-])cc2)cc1)S(=O)(=O)c1ccccc1 the results were D1 antag inactive, TRHR enhancer inactive, TRHR agonist inactive and D1 agonist inactive.
Screening Cc1cccn2c(=O)cc(COc3ccc(NC(=O)C(C)C)cc3)nc12 returned D1 PAM inactive, D1 antag inactive, TRHR enhancer inactive, TRHR agonist inactive and D1 agonist inactive.
Screening C/C(=N\Nc1ccc(S(=O)(=O)Nc2ccccc2)cc1[N+](=O)[O-])c1ccncc1 returned D1 PAM inactive, D1 antag -32, TRHR enhancer inactive, TRHR agonist inactive and D1 agonist inactive.

Bioassay records: PubChem BioAssay, National Center for Advancing Translational Sciences (NCATS)
